Bioassay records deposited in PubChem by National Center for Advancing Translational Sciences (NCATS).
An excerpt weighted towards active compounds, which were near 17% of everything screened.
DT40 TDP1 no CPT: qHTS for Inhibitors of human tyrosyl-DNA phosphodiesterase 1 (TDP1): qHTS in cells in absence of CPT; DT40 Tdp1-/- hTDP1 cells, no CPT, ATP luminescence, 48 h; Potency, µM (titrated, usually from 46.2 µM), inactives show at the highest dose activity change, negative = growth inhibition, usual class: inhibitors; 420,000 compounds, 15% hits; AID 686978, 2013; further: on the % scale 0 is the no-effect control and ±100 the full control effect; nearly all actives have a fitted effect of over 55% in size
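Cells were dispensed at 400 per well, compounds added by pin tool, plates incubated ≥48 hr at 37 °C, then CellTiter-Glo added for 30 min at room temperature before luminescence reading. Line: DT40 Tdp1-/- complemented with hTDP1; camptothecin omitted.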
HepG2 viability: HepG2 cytotoxicity, counter-screen for TGF-b inhibitors. HepG2 CAGA-GFP viability, ATP luminescence, 18 h. Potency, µM (titrated, usually from 46.1 µM), without a hit: top-dose activity change, negative = cytotoxicity, hits mostly cytotoxic. 410,000 compounds, 0.76% hits
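CellTiter-Glo luminescence gave cytotoxicity after 18 hours at 37 degrees C. The cells were HepG2 CAGA-GFP in 1% FBS DMEM, stimulated with 500 pg/mL TGF-beta after compound addition. %Activity was normalised to no-cell wells (complete cell-killing) and DMSO (no toxicity), and curves were fitted and classified.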
HT1080NT lethal: kills 2HG-producing HT-1080-NT fibrosarcoma cells. HT-1080-NT fibrosarcoma viability, CellTiter-Glo ATP luminescence, 48 h. AID 686970. Potency, µM (titrated, usually from 46.1 µM), for inactives: at the highest dose activity, negative = less viability, actives largely listed as cytotoxic. 360,000 compounds, 1.6% hits;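 further: NT is the 2HG producing partner of a matched IDH1 knockdown line; 0% = DMSO-treated cells and -100% = media-only wells without cells; nearly all actives have a fitted effect of over 55% in size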
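HT-1080-NT fibrosarcoma cells (2HG-overproducing), 750 cells/well in RPMI with 5% FBS, dosed after 2 h and incubated 48 h at 37C. CellTiter-Glo luminescence normalized to DMSO and no-cell wells; concentration-response curves fitted and classed.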
HT1080 IDH1KD tx: HT-1080 IDH1 knockdown cell toxicity (counter line) | HT-1080 IDH1 knockdown viability, ATP luminescence, 48 h | Potency, µM (highest dose often 46.1 µM), for inactives: top-dose activity, negative = toxicity, hits mostly cytotoxic | 360,000 compounds, 2% hits | AID 686971;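 further: 0% = DMSO wells and -100% = cell-free medium wells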
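After a 2 h attachment period, IDH1KD HT-1080 cells took pin-transferred compound for 48 h at 37 °C; ATP-based luminescence after 10 min room-temperature reagent incubation reported viability.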
TGFb inhibitor: inhibitors of TGF-b signaling; 410,000 compounds, 1.2% hits; HepG2 CAGA-GFP TGF-b/SMAD3 reporter, GFP fluorescence, 18 h; TGF-beta stimulated, 500 pg/mL final; AID 588855; Potency, µM (titrated, usually from 46.1 µM), without a hit: at the top dose activity, negative = inhibition, hits mostly inhibitors; further: on the % scale 0 is the no-effect control and ±100 the full control effect; nearly all actives have a fitted effect of over 65% in size
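GFP signal (ex488/em500-530) from TGF-beta-stimulated HEPG2 CAGA-GFP cells, 500 pg/mL final, 18 h at 37 degrees C in DMEM plus 1% FBS, normalized to unstimulated and DMSO-stimulated controls.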
TDP1 cell CPT: growth inhibition of DT40 Tdp1-/-;hTDP1 cells with camptothecin (screen for TDP1 inhibitors); chicken DT40 Tdp1-/-;hTDP1 cells + 20 nM CPT, ATP luminescence, 48 h; Potency, µM (series often up to 46.2 µM), inactives show at the top dose activity change, negative = growth inhibition, usual class: inhibitors; 420,000 compounds, 12% hits; AID 686979; further: on the % scale 0 is the no-effect control and ±100 the full control effect; nearly all actives have a fitted effect of over 55% in size
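Chicken DT40 Tdp1-/- cells stably complemented with human TDP1 were seeded at 400 cells/well in medium containing 20 nM camptothecin, exposed to pin-transferred compounds, and grown at 37 °C for at least 48 hr. Viability was read as ATP luminescence.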
* = called active by the depositor; ? = inconclusive; · = no result given. The call rests on the fitted dose curve; in most records, active means well fitted curve in the direction sought with a large enough effect; inconclusive means small, poorly fitted or top-dose-only effect, or another doubt; inactive means no such curve, though single readings can be large; an effect the other way counts as inactive or inconclusive. Potency means the concentration at half of the fitted maximal effect.

SMILES	DT40 TDP1 no CPT	HepG2 viability	HT1080NT lethal	HT1080 IDH1KD tx	TGFb inhibitor	TDP1 cell CPT
O=[N+]([O-])c1cccc(COc2cccc(CN3CCCCC3)c2)c1	-14.7%	-21.1%	9.7%	-0.4%	-9.6%	-11.9%
CC(C)NC(=O)CSc1nc2ccccc2c(=O)n1CCCOC(C)C	-19.4%	3.0%	0.0%	-1.9%	0.2%	-7.3%
Cc1ccc(C)c(CC(=O)N2CCCC(c3cc(C(=O)Nc4ccc5c(c4)OCO5)no3)C2)c1 (configuration not stated)	16.4µM*	-8.4%	?	?	-16.4%	14.6µM*
O=C(N/N=C/c1cccc(O)c1)c1cc(-c2ccccc2)nc2ccccc12	?	-22.3%	-26.4%	?	-9.6%	2.31µM*
CCSc1nc2ccccc2[nH]1	-0.7%	-24.9%	0.4%	5.4%	-11.9%	3.9%
C=CCn1c(SCC(=O)NNC(=S)Nc2ccccc2)nnc1-c1ccccc1	-2.9%	-0.3%	3.5%	-1.7%	-19.5%	20.6%
CCOc1cc(N2CCOCC2)c(OCC)cc1NC(=O)CCC1CCCC1	18.4µM*	8.2%	11.8%	12.5%	-0.2%	16.4µM*
Cc1cc(C)cc(N2C(=O)CC(c3ccc(C(F)(F)F)cc3)C3=C2COC3=O)c1 (configuration not stated)	2.8%	-2.4%	·	·	-18.8%	5.2%
COc1ccc(C(=O)c2coc3ccc(O)c(CN4CCOCC4)c23)cc1	?	-22.3%	-4.3%	-1.6%	-9.6%	11.6µM*
CN1C(=O)/C(=C/c2ccccc2Cl)Sc2ccc(C(=O)N3CCCC3)cc21	25.9µM*	-42.9%	-0.9%	-0.2%	?	?
CC1CCN(CC(=O)Nc2ccc(S(=O)(=O)N3CCCCC3)cc2)CC1	-25.4%	-2.5%	-0.2%	-2.8%	1.7%	?
Cc1ccc(/C(=C\CN2CCCC2)c2cccc(/C=C/C(=O)O)n2)cc1	-7.5%	·	·	·	·	-5.5%
CN(C)c1cc2c3ccccc3n(C)c2cc1N	-19.1%	-23.9%	-13.8%	-19.6%	1.8%	-21.9%
Cc1ccc(-n2ncc3c(N4CCC5(CC4)OCCO5)ncnc32)c(C)c1	14.6µM*	-30.5%	?	-10.2%	-28.3%	11.6µM*
COc1ccc2cc(C3CC=C(CO)CN3S(=O)(=O)c3ccccc3[N+](=O)[O-])n(C(=O)OC(C)(C)C)c2c1 (configuration not stated)	20.6µM*	·	?	?	·	23.1µM*
COc1ccc(N/C=C(\C#N)c2nc3ccccc3n2C)c(OC)c1	23.1µM*	-4.7%	-11.7%	-8.2%	?	?
N#Cc1ccc(CN(Nc2ccccc2)c2ccccc2)cc1	20.6µM*	-25.5%	?	-16.7%	?	18.4µM*
COc1ccc(NC(=O)CCCNC(=O)c2ccc(Cl)cc2)cc1OC	3.1%	-3.1%	0.2%	-6.4%	-10.1%	0.1%
Cc1cc(=O)c(C(=O)NCCCc2ccncc2)c2n1-c1ccccc1SC(c1cccs1)C2 (configuration not stated)	-18.8%	·	·	·	·	?
CCCNc1nc(Nc2ccc(C)c(Cl)c2)c2cnn(C)c2n1	23.1µM*	-33.6%	?	-26.7%	?	16.4µM*
Cc1nn(CC(=O)NNC(=O)c2ccccc2F)c([N+](=O)[O-])c1Br	-0.4%	4.1%	?	12.1%	5.0%	5.5%
CC(CNC(=O)c1cc(COc2ccc3ncccc3c2)on1)c1ccccc1 (configuration not stated)	11.6µM*	-28.4%	?	?	?	16.4µM*
Cc1ccc(-c2csc(=Nc3cccnc3)n2CCCn2ccnc2)cc1C	11.6µM*	3.2%	-5.6%	-19.6%	-33.0%	16.4µM*
CSc1nsc2nc(=O)c(/C=C3\C(C)=Nc4ccc(C)cc43)c(N)n12	?	-32.4%	?	?	?	16.4µM*
CN(C)c1ccc(/C=C/c2cncc3ccccc23)cc1	?	-2.1%	·	·	2.7%	?
SMILES	DT40 TDP1 no CPT	HepG2 viability	HT1080NT lethal	HT1080 IDH1KD tx	TGFb inhibitor	TDP1 cell CPT
CCN(CC(=O)Nc1ccc(NC(C)=O)cc1)C(=O)/C=C/c1cn(-c2ccccc2)nc1-c1ccc(C)cc1	20.6µM*	18.0%	-26.9%	-24.3%	-27.0%	?
CCn1c(SCC(=O)c2c(N)n(C3CC3)c(=O)[nH]c2=O)nc2cc(S(N)(=O)=O)ccc21	-5.0%	3.9%	-0.2%	12.9%	18.8%	-19.8%
Cc1csc(=O)n1CC(=O)OC(C)C(=O)Nc1ccc(N(C)C)cc1 (configuration not stated)	-22.1%	0.6%	18.0%	20.3%	7.0%	-15.4%
CC(C)CCNC(=O)C1(C)CCN1Cc1ccc2ccccc2c1 (configuration not stated)	23.1µM*	-34.9%	?	?	?	?
COc1ccccc1CN(Cc1nc2ccccc2c(=O)[nH]1)C(=O)Nc1ccccc1C	-5.7%	-33.3%	?	11.2µM*	-21.3%	1.0%
CC(=O)N(CCc1cccc(C)c1)Cc1cc2cc(C)ccc2[nH]c1=O	?	-29.6%	0.5%	-0.2%	1.2%	14.6µM*
COC(=O)[C@@]12CCCCN1[C@H](c1ccc(-c3ccc(OC)cc3)c(OC)c1)[C@@H]1C(=O)N(C)C(=O)[C@@H]12	?	-23.7%	-5.5%	-5.9%	-11.8%	20.6µM*
CCOc1cc(N2CCOCC2)c(OCC)cc1NC(=O)CN1CCCC1	-5.4%	7.4%	7.2%	4.9%	2.8%	9.9%
Clc1ccccc1CSc1nc2ccncc2[nH]1	23.1µM*	-40.8%	-21.6%	-17.3%	-6.5%	?
O=C(COC(=O)c1cccc(Cl)c1)NCc1ccccc1	-22.5%	9.2%	5.2%	1.5%	9.8%	-14.1%
COc1ccc(/C=C\C(=O)c2c(O)ccc3c(C)cc(=O)oc23)cc1OC	23.1µM*	-53.0%	?	?	?	16.4µM*
